Assay results from ChEMBL document CHEMBL1157539, “Thousands of chemical starting points for antimalarial lead identification” (Nature, 2010).

Test system: HepG2
Assay: GSK_TCMDC: Percent inhibition of human HepG2 cell line. Test compounds present at 10uM.
Assay type: functional

Compound | Inhibition [%]
Cc1ccc(C)c(Cn2ccc3nc(Cl)nc(Cl)c32)c1 | 0
COc1cc2nc(N(C)C)nc(Nc3ccc(OCc4ccccc4)cc3)c2cc1OC | 91
Nc1nc(N)c2cc(CNc3ccc(Cl)c(Cl)c3)ccc2n1 | 62
O=C(NCCCCN1CC=C(c2ccc3c(c2OCC2CC2)CCCC3)CC1)c1ccc(-c2ccc(C(F)(F)F)cc2)cc1 | 25
C=C[C@]1(C)C[C@@H](OC(=O)CSC2CN3CCC2C3)[C@@]2(C)C3C(=O)CC[C@@]3(CC[C@H]2C)[C@@H](C)[C@@H]1O.Cl (some centres undefined) | 18
CCN(CC)CCNC(=O)c1ccc(NC(=O)c2cc3c(C)nn(-c4ccc(Cl)cc4)c3s2)cc1.Cl | 24
CC1CCN(Cc2c(O)ccc3c(O)c(-c4nc5ccccc5s4)c(=N)oc23)CC1 | 2
C#CCOc1ccc2ccccc2c1CNCCCCCCNCc1c(OCC#C)ccc2ccccc12.CS(=O)(=O)O | 100
CC(C)(CNC(=O)[C@H]1CCCN1)c1nc(-c2ccc(Cl)c(O)c2)c(-c2ccncc2)[nH]1.Cl | 0
Cc1cc(N2CCN(C(=O)OC(C)(C)C)CC2)ccc1N | 11
COc1ccc(-c2cnc3[nH]cc(-c4ccc(C(=O)O)c(C)c4)c3c2)cn1.O=C(O)C(F)(F)F | 23
CS(=O)(=O)Cc1ccc(Nc2ncc(Cl)c(Nc3cccnc3C(N)=O)n2)cc1.Cl | 54
COc1ccc(NC(=O)Nc2cccc(-c3ccc(-c4nc5cccc(C)c5[nH]4)s3)c2)cc1 | 23
CC(C)(C)c1ccc2oc(=O)n(C3CCN(C(=O)c4ccc([N+](=O)[O-])o4)CC3)c2c1 | 0
